Reference: PubChem BioAssay
For some of these results: Entries with a potency or affinity are not part of this list. Activity calls are given as the source filed them. Unless noted, the rule behind the calls is not given here.

Legend:
[1] = antimalarial activity against Dd2 strain (AID 2302;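 active = growth inhibition above 50% at the single 2 µM test dose, taken to imply half-maximal potency below 2 µM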;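 note: 0% = DMSO untreated growth and 100% = chloroquine plus artemisinin killed control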); conditions: P. falciparum Dd2 in RBCs, LDH growth readout, 72 h; at 2 µM; hits give high values
[2] = HepG2 cytotoxicity, primary screen, cytotoxicity control for P. falciparum antimalarial project, cell-based, ATP luminescence (AID 2303;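 active = inhibition above 50%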;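 note: 0% = DMSO wells and 100% = digitonin-killed cells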); conditions: HepG2 viability, 24-48 h, at 10 µM, hits give high values
[3] = target: L-lactate dehydrogenase (Plasmodium falciparum (isolate CDC / Honduras)) (UniProt Q27743); experiment: PfLDH activity inhibition – cell lysate, 3D7 strain, counter-screen for P. falciparum growth inhibition project (AID 2304);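 note: 0% = vehicle and 100% = reference inhibitor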; conditions: P. falciparum 3D7 crude extract, LDH APAD/NBT absorbance; at 2 µM; hits give high values
[4] = inhibition of 3D7 malaria parasite growth – strain 3D7 (AID 2306);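 note: 0% = DMSO wells and 100% = chloroquine plus artemisinin control wells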; conditions: P. falciparum 3D7 erythrocytic growth, LDH absorbance, 72 h; at 2 µM; hits give high values
[5] = target: Calcium-dependent protein kinase 1 (Plasmodium falciparum (isolate 3D7)) (UniProt P62344); experiment: PfCDPK1 kinase inhibitors, biochemical, TCAMS library (AID 1159585; cut-off not given, nearly all actives have IC50 up to about 0.98 µM;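 note: inhibitors leave more ATP so luminescence rises with inhibition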); conditions: recombinant PfCDPK1, Kinase-Glo ATP depletion luminescence
[6] = target: Plasmodium falciparum protein kinase 6 (PK6, PF3D7_1337100) (UniProt Q8IDW1); experiment: PfPK6 kinase inhibitors, biochemical, TCAMS library (AID 1159586); conditions: recombinant PfPK6, Kinase-Glo ATP depletion luminescence
[7] = target: Protein kinase 7 (PK7), Plasmodium falciparum 3D7 (PF3D7_0213400) (UniProt Q7YTF7); experiment: inhibition of Plasmodium PK7 catalytic activity – biochemical, TCAMS antimalarial set, Kinase-Glo luminescence (AID 1159587); conditions: recombinant PfPK7, Kinase-Glo ATP depletion luminescence
[8] = target: Calcium-dependent protein kinase 4 (Plasmodium falciparum (isolate 3D7)) (UniProt Q8IBS5); experiment: PfCDPK4 kinase inhibitors, biochemical, TCAMS library (AID 1159588; cut-off not given, nearly all actives have IC50 up to about 0.91 µM); conditions: recombinant PfCDPK4, Kinase-Glo ATP depletion luminescence
Chain of Calcium-dependent protein kinase 4 (Plasmodium falciparum (isolate 3D7)) (Q8IBS5 whole entry, looked up): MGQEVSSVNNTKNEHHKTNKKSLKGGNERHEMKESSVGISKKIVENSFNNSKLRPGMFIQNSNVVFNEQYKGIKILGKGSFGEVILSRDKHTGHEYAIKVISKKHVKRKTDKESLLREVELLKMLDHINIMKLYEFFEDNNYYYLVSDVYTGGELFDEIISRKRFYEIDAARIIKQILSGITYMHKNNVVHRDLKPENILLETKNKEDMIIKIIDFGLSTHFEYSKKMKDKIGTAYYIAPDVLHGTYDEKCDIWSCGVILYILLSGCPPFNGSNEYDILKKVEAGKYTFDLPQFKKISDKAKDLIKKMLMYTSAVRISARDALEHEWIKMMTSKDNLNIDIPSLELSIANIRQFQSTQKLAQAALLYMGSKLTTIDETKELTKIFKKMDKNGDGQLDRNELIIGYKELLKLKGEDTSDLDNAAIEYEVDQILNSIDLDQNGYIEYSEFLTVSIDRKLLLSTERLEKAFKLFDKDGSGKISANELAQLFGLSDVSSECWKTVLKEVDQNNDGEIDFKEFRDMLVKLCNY

Chain of Plasmodium falciparum protein kinase 6 (PK6, PF3D7_1337100) (Q8IDW1 1-305): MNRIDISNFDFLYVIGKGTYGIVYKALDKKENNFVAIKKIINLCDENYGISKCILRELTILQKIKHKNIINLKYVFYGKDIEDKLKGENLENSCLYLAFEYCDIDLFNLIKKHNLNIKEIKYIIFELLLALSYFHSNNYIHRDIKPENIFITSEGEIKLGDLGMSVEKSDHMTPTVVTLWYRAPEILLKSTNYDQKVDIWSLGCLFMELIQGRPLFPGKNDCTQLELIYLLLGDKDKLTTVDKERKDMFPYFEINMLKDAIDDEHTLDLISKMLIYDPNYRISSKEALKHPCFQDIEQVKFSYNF
Chain of Protein kinase 7 (PK7), Plasmodium falciparum 3D7 (PF3D7_0213400) (Q7YTF7 1-343): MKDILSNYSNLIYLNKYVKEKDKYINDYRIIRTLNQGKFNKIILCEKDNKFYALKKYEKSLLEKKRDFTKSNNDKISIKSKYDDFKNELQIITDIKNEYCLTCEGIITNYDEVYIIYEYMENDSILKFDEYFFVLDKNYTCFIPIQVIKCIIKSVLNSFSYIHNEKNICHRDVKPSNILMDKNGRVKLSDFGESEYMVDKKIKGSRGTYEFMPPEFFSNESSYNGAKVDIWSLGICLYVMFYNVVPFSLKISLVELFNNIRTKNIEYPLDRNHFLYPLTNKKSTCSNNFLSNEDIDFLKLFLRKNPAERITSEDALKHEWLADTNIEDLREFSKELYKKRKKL
Chain of L-lactate dehydrogenase (Plasmodium falciparum (isolate CDC / Honduras)) (Q27743 whole entry, looked up): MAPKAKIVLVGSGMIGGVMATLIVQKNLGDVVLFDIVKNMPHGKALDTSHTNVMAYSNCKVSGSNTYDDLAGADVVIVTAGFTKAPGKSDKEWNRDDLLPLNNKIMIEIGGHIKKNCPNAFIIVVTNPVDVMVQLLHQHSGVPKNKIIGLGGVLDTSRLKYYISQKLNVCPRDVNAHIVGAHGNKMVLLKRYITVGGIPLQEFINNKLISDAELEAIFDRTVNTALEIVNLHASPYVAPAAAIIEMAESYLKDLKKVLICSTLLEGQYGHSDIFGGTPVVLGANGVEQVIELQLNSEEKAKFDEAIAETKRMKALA
Chain of Calcium-dependent protein kinase 1 (Plasmodium falciparum (isolate 3D7)) (P62344 whole entry, looked up): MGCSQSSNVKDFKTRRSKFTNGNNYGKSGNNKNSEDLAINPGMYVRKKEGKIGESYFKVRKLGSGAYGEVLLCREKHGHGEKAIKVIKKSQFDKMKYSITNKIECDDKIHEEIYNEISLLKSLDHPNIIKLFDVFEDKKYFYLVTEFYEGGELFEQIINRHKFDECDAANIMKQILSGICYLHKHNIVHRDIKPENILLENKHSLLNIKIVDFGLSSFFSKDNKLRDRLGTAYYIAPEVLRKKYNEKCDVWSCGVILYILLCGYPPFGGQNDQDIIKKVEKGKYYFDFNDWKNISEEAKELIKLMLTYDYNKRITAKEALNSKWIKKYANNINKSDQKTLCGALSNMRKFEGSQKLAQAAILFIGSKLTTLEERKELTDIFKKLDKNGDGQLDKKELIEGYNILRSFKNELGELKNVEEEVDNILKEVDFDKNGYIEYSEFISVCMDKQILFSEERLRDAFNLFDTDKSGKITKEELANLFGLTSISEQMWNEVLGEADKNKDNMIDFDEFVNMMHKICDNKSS

FC(F)(F)c1ccc2c(NN=Cc3cccc(Cl)c3)ccnc2c1
inactive: inhibition [2] 7% | inhibition [3] -3% | outcome [5] | outcome [6] | outcome [7] | outcome [8]
active: growth inhibition [1] 59% | growth inhibition [4] 93%

CC(C)CNCc1ccc(OCc2cccc(COc3ccc(CNCC(C)C)cc3I)c2)c(I)c1
active: growth inhibition [1] 84% | growth inhibition [4] 98%
inactive: inhibition [2] 23% | inhibition [3] -4% | outcome [5] | outcome [6] | outcome [7] | outcome [8]

Cc1ccc(Nc2nc(N)c3ccccc3n2)cc1
active: growth inhibition [4] 94%
inactive: growth inhibition [1] 12% | inhibition [2] 9% | inhibition [3] 8% | outcome [5] | outcome [6] | outcome [7] | outcome [8]

CNc1nc(Nc2ccccc2C)nc2ccccc12
inactive: inhibition [2] 17% | inhibition [3] -1% | outcome [5] | outcome [6] | outcome [7] | outcome [8]
active: growth inhibition [1] 81% | growth inhibition [4] 101%

Cc1cc(CN2CCC(N3CC(c4ccccc4)(c4ccccc4)OC3=O)C2)ccc1O (stereo not drawn)
active: growth inhibition [1] 68% | growth inhibition [4] 96%
inactive: inhibition [2] -3% | inhibition [3] 1% | outcome [5] | outcome [6] | outcome [7] | outcome [8]

Cc1ccc(C)c(Cn2ccc3nc(Cl)nc(Cl)c32)c1
active: growth inhibition [1] 68% | growth inhibition [4] 95%
inactive: inhibition [2] -10% | inhibition [3] -2% | outcome [5] | outcome [6] | outcome [7] | outcome [8]

COc1ccc(Cl)cc1N1CCN(CCCNC(=O)c2ccc(-c3nc4cc(Cl)c(Cl)cc4[nH]3)c(C)c2)CC1
inactive: growth inhibition [1] -1% | inhibition [2] 4% | inhibition [3] 2% | outcome [5] | outcome [6] | outcome [7] | outcome [8]
active: growth inhibition [4] 101%

CC(C)(C)c1cc(C(=O)N2CCN(c3cnccn3)CC2)n(Cc2ccccc2)n1
inactive: growth inhibition [1] 33% | inhibition [2] -1% | inhibition [3] -4% | outcome [5] | outcome [6] | outcome [7] | outcome [8]
active: growth inhibition [4] 92%

Cc1cc(Nc2ccccc2)nc(Nc2ccccc2)n1
inactive: inhibition [2] 0% | inhibition [3] -1% | outcome [5] | outcome [6] | outcome [7] | outcome [8]
active: growth inhibition [1] 74% | growth inhibition [4] 96%

Cc1ncccc1C(=O)Nc1ccc(-c2cccc(-c3nc4c(C)cccc4[nH]3)c2)cc1
inactive: growth inhibition [1] 31% | inhibition [2] 6% | inhibition [3] -5% | outcome [5] | outcome [6] | outcome [7] | outcome [8]
active: growth inhibition [4] 95%

CCOc1ncccc1CN1CCC(N2CCc3cc(NC(=O)c4ccco4)ccc32)C1 (stereo not drawn)
active: growth inhibition [1] 94% | growth inhibition [4] 90%
inactive: inhibition [2] 3% | inhibition [3] 1% | outcome [5] | outcome [6] | outcome [7] | outcome [8]

O=C(NC1CCN(c2ccnc3ccccc23)C1)c1ccc(OC(F)(F)F)cc1 (stereo not drawn)
active: growth inhibition [1] 68% | growth inhibition [4] 89%
inactive: inhibition [2] 35% | inhibition [3] -4% | outcome [5] | outcome [6] | outcome [7] | outcome [8]

O=C(NCCc1ccc(O)cc1)n1c2ccccc2c2ccccc21
active: growth inhibition [1] 76% | growth inhibition [4] 83%
inactive: inhibition [2] 3% | inhibition [3] -1% | outcome [5] | outcome [6] | outcome [7] | outcome [8]

COc1ccc2ncc(C#N)c(CCN3CCC(NCc4ccc5c(c4)NC(=O)CO5)CC3)c2c1
active: growth inhibition [4] 99%
inactive: growth inhibition [1] 43% | inhibition [2] 25% | inhibition [3] -3% | outcome [5] | outcome [6] | outcome [7] | outcome [8]

Cc1cc(NN=Cc2ccccc2F)c2ccccc2n1
inactive: inhibition [2] 14% | inhibition [3] 1% | outcome [5] | outcome [6] | outcome [7] | outcome [8]
active: growth inhibition [1] 81% | growth inhibition [4] 101%

CC(C)N1CCN(C(CN2CCN(CCCOc3cccc(F)c3)CC2)c2ccc(F)cc2)CC1 (stereo not drawn)
inactive: growth inhibition [1] 38% | inhibition [2] 38% | inhibition [3] 0% | outcome [5] | outcome [6] | outcome [7] | outcome [8]
active: growth inhibition [4] 92%

O=C(c1cc(-c2cccs2)[nH]n1)N1CCN(S(=O)(=O)c2ccc(Cl)s2)CC1
inactive: inhibition [2] 20% | inhibition [3] 1% | outcome [5] | outcome [6] | outcome [7] | outcome [8]
active: growth inhibition [1] 80% | growth inhibition [4] 84%

O=C(Nc1ccc(C(=O)Oc2cccc3ccccc23)cc1)N[C@@H](Cc1ccc(O)cc1)C(=O)NC1CCN(Cc2ccc(O)cc2)C1 (stereo partly drawn)
inactive: growth inhibition [1] -5% | inhibition [2] -1% | inhibition [3] 1% | outcome [5] | outcome [6] | outcome [7] | outcome [8]
active: growth inhibition [4] 87%

CC(C)(C)c1cc([N+](=O)[O-])cc(C(=O)Nc2ccccc2C(F)(F)F)c1O
active: growth inhibition [1] 99% | inhibition [2] 74% | growth inhibition [4] 96%
inactive: inhibition [3] 5% | outcome [5] | outcome [6] | outcome [7] | outcome [8]

Cc1cc(C(=O)Nc2ccc3c(c2)CCN3C2CCN(Cc3ccc4nsnc4c3)C2)no1 (stereo not drawn)
inactive: inhibition [2] -1% | inhibition [3] -1% | outcome [5] | outcome [6] | outcome [7] | outcome [8]
active: growth inhibition [1] 94% | growth inhibition [4] 90%

Cc1nc(N)nc(N)c1-c1ccc(Br)cc1
inactive: growth inhibition [1] 1% | inhibition [2] 46% | inhibition [3] 3% | outcome [5] | outcome [6] | outcome [7] | outcome [8]
active: growth inhibition [4] 98%

CC(C)(C)c1ccc2nc(-c3ccc(C(=O)NCCCc4ccccc4)cc3)[nH]c2c1
active: growth inhibition [4] 95%
inactive: growth inhibition [1] 14% | inhibition [2] 11% | inhibition [3] 5% | outcome [5] | outcome [6] | outcome [7] | outcome [8]

CCN(CCCN1CCCCC1)c1cc(C)nc(Nc2ccc(Br)cc2F)n1
inactive: growth inhibition [1] 24% | inhibition [2] 32% | inhibition [3] -6% | outcome [5] | outcome [6] | outcome [7] | outcome [8]
active: growth inhibition [4] 95%

COc1ccc(C(=O)COc2cccc(/C=C/C(=O)O)c2)cc1OC
active: growth inhibition [4] 84%
inactive: growth inhibition [1] 28% | inhibition [2] 44% | inhibition [3] 3% | outcome [5] | outcome [6] | outcome [7] | outcome [8]

Cc1cc2nc(-c3ccc(/C=C/C(=O)NCCCc4ccccc4)cc3)[nH]c2cc1C
active: growth inhibition [4] 96%
inactive: growth inhibition [1] 13% | inhibition [2] 15% | inhibition [3] -4% | outcome [5] | outcome [6] | outcome [7] | outcome [8]

O=C(Nc1cccc(CN2CCCN(Cc3ccc(O)cc3)CC2)c1)c1ccc(Cl)c(Cl)c1
inactive: inhibition [2] 22% | inhibition [3] -1% | outcome [5] | outcome [6] | outcome [7] | outcome [8]
active: growth inhibition [1] 81% | growth inhibition [4] 103%

COc1ccc(NC(=O)/C=C/c2ccccc2Cl)cc1OCCN1CCN(c2ccncc2)CC1
inactive: inhibition [2] 7% | inhibition [3] -2% | outcome [5] | outcome [6] | outcome [7] | outcome [8]
active: growth inhibition [1] 52% | growth inhibition [4] 101%

COc1ccccc1-c1csc(C(=O)NCC2CCN(Cc3ccc(C(C)C)cc3)C2)c1 (stereo not drawn)
active: growth inhibition [4] 81%
inactive: growth inhibition [1] 6% | inhibition [2] 24% | inhibition [3] 1% | outcome [5] | outcome [6] | outcome [7] | outcome [8]

Cc1cc(NC(=O)c2cccs2)ccc1OC1CCN(Cc2ccc(F)cc2)CC1
active: growth inhibition [1] 92% | growth inhibition [4] 94%
inactive: inhibition [2] 7% | inhibition [3] -1% | outcome [5] | outcome [6] | outcome [7] | outcome [8]

COc1ccccc1N1CCN(Cc2c(O)ccc3cc(Br)ccc23)CC1
active: growth inhibition [1] 75% | growth inhibition [4] 89%
inactive: inhibition [2] 8% | inhibition [3] 2% | outcome [5] | outcome [6] | outcome [7] | outcome [8]

CC1(C)N=C(N)N=C(N)N1CCc1ccccc1
active: inhibition [2] 50% | growth inhibition [4] 93%
inactive: growth inhibition [1] -1% | inhibition [3] -4% | outcome [5] | outcome [6] | outcome [7] | outcome [8]

CC(=O)Nc1ccc(CCNC(C)Cc2ccc(C(=O)Nc3ccc(CC(C)NCCc4cccc(Cl)c4)cc3)cc2)cc1 (stereo not drawn)
active: growth inhibition [1] 84% | inhibition [2] 50% | growth inhibition [4] 100%
inactive: inhibition [3] -7% | outcome [5] | outcome [6] | outcome [7] | outcome [8]

CN1CCCN(Cc2ccc(-c3ccc(NC(=O)c4cccc(Cl)c4)cc3)cc2)CC1
active: growth inhibition [1] 64% | inhibition [2] 55% | growth inhibition [4] 95%
inactive: inhibition [3] 2% | outcome [5] | outcome [6] | outcome [7] | outcome [8]

CC(C)CNC(=O)c1cncc(-c2ccc(CNC3Cc4ccccc4C3)cc2)c1
inactive: growth inhibition [1] 37% | inhibition [2] 5% | inhibition [3] 0% | outcome [5] | outcome [6] | outcome [7] | outcome [8]
active: growth inhibition [4] 99%

O=C(NCCCCCN1CCC(c2c[nH]c3ccccc23)CC1)Nc1ccc(I)c(Cl)c1
inactive: growth inhibition [1] 5% | inhibition [3] 3% | outcome [5] | outcome [6] | outcome [7] | outcome [8]
active: inhibition [2] 88% | growth inhibition [4] 99%

COc1cc2nc(NCCc3ccccc3)nc(NCc3cnn(C)c3C)c2cc1OC
active: growth inhibition [1] 94% | growth inhibition [4] 99%
inactive: inhibition [2] 13% | inhibition [3] 0% | outcome [5] | outcome [6] | outcome [7] | outcome [8]

CCOC(=O)/C(=N\OC(C(=O)OC(C)(C)C)c1ccccc1)c1csc(NC(c2ccccc2)(c2ccccc2)c2ccccc2)n1 (stereo not drawn)
inactive: inhibition [2] 14% | inhibition [3] 5% | outcome [5] | outcome [6] | outcome [7] | outcome [8]
active: growth inhibition [1] 68% | growth inhibition [4] 89%

COc1ccc2ncc(Cl)c([C@@H](O)CN3CCC(NCc4cc5c(cn4)OCCO5)CC3)c2c1
active: growth inhibition [1] 100% | growth inhibition [4] 101%
inactive: inhibition [2] 8% | inhibition [3] 3% | outcome [5] | outcome [6] | outcome [7] | outcome [8]

CN1CCN(CC(=O)Nc2cccc(-c3cccc(-c4nc5ccc(F)cc5[nH]4)c3)c2)CC1
active: growth inhibition [1] 98% | growth inhibition [4] 100%
inactive: inhibition [2] 16% | inhibition [3] 6% | outcome [5] | outcome [6] | outcome [7] | outcome [8]

C=CCN(C(=O)c1ccc(Cl)c([N+](=O)[O-])c1)c1nc(-c2ccccc2)cs1
active: growth inhibition [1] 99% | growth inhibition [4] 100%
inactive: inhibition [2] -13% | inhibition [3] -6% | outcome [5] | outcome [6] | outcome [7] | outcome [8]

COc1ccc(C(C(=O)NC2CCN(C[C@H](O)c3ccnc4ccc(OC)cc34)CC2)N2CCN(c3ccc(F)cc3)CC2)cc1 (stereo partly drawn)
inactive: inhibition [2] 16% | inhibition [3] -6% | outcome [5] | outcome [6] | outcome [7] | outcome [8]
active: growth inhibition [1] 86% | growth inhibition [4] 97%
